From PubChem
An excerpt weighted towards active compounds, which were near 19% of everything screened.
TDP1 cell CPT: growth inhibition of DT40 Tdp1-/-;hTDP1 cells with camptothecin (screen for TDP1 inhibitors) | chicken DT40 Tdp1-/-;hTDP1 cells + 20 nM CPT, ATP luminescence, 48 h | Potency, µM (top dose mostly 46.2 µM), for the others: top-dose activity change, negative = growth inhibition, usual class: inhibitors | 420,000 compounds, 12% hits; also: potency is read from the fitted curve at half-maximal effect; nearly all actives have a fitted effect of over 55% in size
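Chicken DT40 Tdp1-/- cells stably complemented with human TDP1 were seeded at 400 cells/well in medium containing 20 nM camptothecin, exposed to pin-transferred compounds, and grown at 37 °C for at least 48 hr. Viability was read as ATP luminescence.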
Giardia kill: Giardia lamblia killing; Giardia lamblia trophozoite viability; AID 540267; activity change, % at 7.66 µM, hits read low; 340,000 compounds, 0.15% hits; in the data active = activity change below about -80%; inconclusive = between about -30% and that limit;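 also: parasites exposed to compound for two days anaerobically before the ATP read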
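Giardia trophozoites, 100 cells per well, were exposed to compounds for 48 hrs at 37 deg C under anaerobic conditions; viability was then read as ATP content by bioluminescence after 15-30 min at room temperature.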
IL-1B inflam inh: blocks inflammasome-driven IL-1 beta release; THP-1 LPS/ATP IL-1B secretion, AlphaLISA, 16 h; active compounds read low; activity change, % at 57.5 µM; 360,000 compounds, 4.7% hits; AID 743279; in the data active = activity change below about -50%; inconclusive = mostly about -30% to -49%
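Secreted IL-1B measured by AlphaLISA bead assay after 16 h compound exposure of THP-1 cells; compounds (final up to 57.5 uM) added 1 h before LPS (250 ng/mL) and ATP (1.25 mM) stimulation; lower signal means less secretion.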
ELG1 repair inh: inhibitors of ELG1-dependent DNA repair in HEK293T cells. Potency, µM (doses to about 46.1 µM), for inactives: at the highest dose activity change, negative = inhibition, hits mostly inhibitors. HEK293T ELG1-luciferase reporter, luminescence, 16 h; DNA damage induced by 5-fluorouridine. AID 504467. 330,000 compounds, 2.3% hits; also: potency is read from the fitted curve at half-maximal effect; nearly all actives have a fitted effect of over 55% in size
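Step one: seed 2,000 cells per well. Step two: pin-transfer compound or DMSO alongside 5-fluorouridine. Step three: incubate 16 hr, 37 °C, 5% CO2. Step four: add ONE-Glo, wait 30 min, read luminescence.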
TDP1 inh: blocks human tyrosyl-DNA phosphodiesterase 1 | AID 485290 | Potency, µM (titrated, usually from 130 µM), without a hit: top-dose activity change, negative = inhibition, usual class: inhibitors | 350,000 compounds, 0.28% hits | recombinant TDP1, AlphaScreen DNA substrate cleavage; also: potency is read from the fitted curve at half-maximal effect; nearly all actives have a fitted effect of over 40% in size
Target sequence (Q9NUW8 whole entry, looked up): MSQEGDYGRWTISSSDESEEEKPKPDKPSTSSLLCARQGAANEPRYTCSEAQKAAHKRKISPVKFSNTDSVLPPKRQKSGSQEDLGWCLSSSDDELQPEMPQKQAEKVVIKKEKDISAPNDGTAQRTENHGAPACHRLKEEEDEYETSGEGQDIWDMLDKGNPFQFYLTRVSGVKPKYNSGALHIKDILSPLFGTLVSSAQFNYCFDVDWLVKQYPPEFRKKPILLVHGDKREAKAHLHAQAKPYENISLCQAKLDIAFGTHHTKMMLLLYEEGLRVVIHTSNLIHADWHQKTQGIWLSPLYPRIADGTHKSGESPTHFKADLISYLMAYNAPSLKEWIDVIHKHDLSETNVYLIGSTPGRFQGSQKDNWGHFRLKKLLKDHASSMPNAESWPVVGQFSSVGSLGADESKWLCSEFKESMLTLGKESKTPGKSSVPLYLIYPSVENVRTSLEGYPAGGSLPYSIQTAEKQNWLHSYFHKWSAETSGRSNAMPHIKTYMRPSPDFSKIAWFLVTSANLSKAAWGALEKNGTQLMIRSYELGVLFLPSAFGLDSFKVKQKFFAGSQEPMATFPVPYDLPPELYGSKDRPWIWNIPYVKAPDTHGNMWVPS
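Recombinant human Tdp1 (E. coli-expressed, 1 nM final) preincubated with compounds 15 min at room temperature, then 5'-biotin/3'-phosphotyrosine-FITC DNA substrate (15 nM final) added for 5 min. AlphaScreen beads (10 ug/ml final) added 10 min; cleavage lowers signal.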
DT40 TDP1 no CPT: qHTS for Inhibitors of human tyrosyl-DNA phosphodiesterase 1 (TDP1): qHTS in cells in absence of CPT. DT40 Tdp1-/- hTDP1 cells, no CPT, ATP luminescence, 48 h. 420,000 compounds, 15% hits. Potency, µM (titrated, usually from 46.2 µM), inactives show at the top dose activity change, negative = growth inhibition, hits mostly inhibitors. AID 686978, 2013; also: potency is read from the fitted curve at half-maximal effect; nearly all actives have a fitted effect of over 55% in size
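Seeded 400 DT40-hTDP1 cells/well (vehicle DMSO, no 20 nM CPT); pinned compounds; ≥48 hr at 37 °C; CellTiter-Glo luminescence as viability measure.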
* marks the source's active call; other numbers are inactive results; ? = inconclusive; . = not tested or not shown; [ ] = dose if it differs, or a comment. Unless noted, calls follow the shape of the dose curve; as a rule, active = well fitted curve in the direction sought with a large enough effect; inconclusive = small, poorly fitted or top-dose-only effect, or another doubt; inactive = no such curve, though single readings can be large; an effect the other way counts as inactive or inconclusive. % is scaled to controls: 0 for no effect and ±100 for the full control effect.

SMILES	TDP1 cell CPT	Giardia kill	IL-1B inflam inh	ELG1 repair inh	TDP1 inh	DT40 TDP1 no CPT
COc1ccc2c(c1)OC[C@H]1[C@H]2N2C(=O)c3ccc(F)cc3NC(=O)[C@@]2(C)[C@H]1c1ccccc1	18.4µM*	-21.6	-54.3*	.	.	23.1µM*
O=C1NC(=O)c2cc(Nc3ccccc3)c(Nc3ccccc3)cc21	?	.	.	.	17.4%	12.6µM*
Cc1ccc(CNC(=O)c2cc(S(=O)(=O)N3CCCCC3)ccc2N2CCOCC2)cc1	?	-15.0	-9.0	?	1.1%	18.4µM*
CCN(CC)C(=O)C1CCCN(C(=O)c2ccc3nc(-c4cccc(OC)c4)oc3c2)C1 (stereo not given)	23.1µM*	.	-7.3	.	.	11.6µM*
N#Cc1c(-c2ccc(Cl)cc2)c(C#N)c(=O)n(N)c1N	?	-0.8	-1.3	?	6.9%	29.1µM*
CC(C)c1ccc(/C=C/C(=O)Nc2nc3ccc([N+](=O)[O-])cc3s2)cc1	-0.6%	13.9	20.6	10.1%	4.1%	-19.0%
Cc1nc2ccn(Cc3ccccc3)c(=O)c2cc1C(=O)N1CCN(c2ccccc2)CC1	-23.5%	-14.6	12.0	8.2µM*	3.4%	-15.8%
Cc1onc(-c2ccc(Cl)cc2)c1-c1ccnn1S(=O)(=O)c1cccc(C(F)(F)F)c1	?	7.4	-19.9	-12.3%	-2.9%	23.1µM*
COc1ccc(S(=O)(=O)Nc2ccc3c(c2)n(C)c(=O)n3C)cc1F	23.1µM*	-16.9	-13.9	?	.	?
COc1ccc(OC)c(NC(=O)C2(C)CCN2CCc2ccccc2)c1 (stereo not given)	23.1µM*	.	16.0	.	.	16.4µM*
C(=Nc1cccnc1)c1ccnc2ccccc12	2µM*	.	.	.	.	1.78µM*
COc1ccc(N2CCN(C(=O)CSc3nc4[nH]ncc4c(=O)n3-c3ccc(Br)cc3)CC2)cc1	?	10.5	-24.2	?	7.9%	?
Cc1ccc2c(c1)-c1c(ssc1=S)C(C)(C)N2C(=O)CSc1nncn1C	?	0.7	-9.9	-13.3%	11.5%	?
Cn1c(=O)oc2cc(S(=O)(=O)N3CCCC(C(=O)NCc4ccccc4Cl)C3)ccc21 (stereo not given)	-21.8%	.	.	.	1.3%	-16.7%
CN(C)c1ccc(-c2nc(-c3cccs3)c(-c3cccs3)[nH]2)cc1	10.3µM*	.	.	.	11.6%	9.2µM*
O=c1[nH]c2ccccc2nc1NCc1ccccc1	9.1%	-17.5	-24.1	?	.	-17.2%
COc1ccc(C)cc1-n1nnnc1SCC(=O)Nc1cccnc1Cl	?	21.6	0.0	?	2.8%	20.6µM*
Cc1ccc(S(=O)(=O)N2CCOCC2)cc1C(=O)Nc1ccc(-c2cn3ccsc3n2)cc1	11.2µM*	-12.3	14.2	18.4µM*	2.1%	11.2µM*
Cc1ccc(C)c(NC(=O)c2nc(S(=O)(=O)Cc3ccc(F)cc3)ncc2Cl)c1	1.46µM*	.	.	.	7.0%	2.06µM*
Cc1ccc(OCc2nc(-c3ccc(C(=O)N4CCN(c5cc(Cl)ccc5C)CC4)cc3)oc2C)cc1	23.1µM*	.	.	.	2.0%	11.6µM*
COc1ccc(CCNC(=O)CCS(=O)(=O)c2cc3c(cc2Cl)NC(=O)CO3)cc1OC	.	.	.	.	-5.2%	.
Clc1ccc(-c2noc(-c3cccnc3N3CCN(c4ccccc4)CC3)n2)cc1	-32.7%	.	.	.	8.6%	?
CCCNC(=O)c1c(O)c2cccc3c2n(c1=O)CCC3	-1.5%	47.7	-3.0	6.5%	.	6.8%
CN(C)c1ccc(/C=N/n2c(C3CCCCC3)n[nH]c2=S)cc1	?	13.8	-62.0*	-3.0%	.	16.4µM*
Cn1ccc(C(=O)NCC2CCC3(CCN(Cc4cc(F)cc(F)c4)CC3)O2)n1 (stereo not given)	-8.3%	.	.	.	.	-21.5%
SMILES	TDP1 cell CPT	Giardia kill	IL-1B inflam inh	ELG1 repair inh	TDP1 inh	DT40 TDP1 no CPT
O=C(CCCc1ccccc1)Nc1ccnn1C1CCN(Cc2ccccc2F)CC1	23.1µM*	-6.6	-18.6	?	2.9%	20.6µM*
O=C1CC(=Nc2ccc([N+](=O)[O-])cc2)NN1c1c(Cl)cc(Cl)cc1Cl	?	.	-73.8*	.	.	25.9µM*
CCOC(=O)N1CCN(C(=S)Nc2ccc3nc(N4CCN(CC)CC4)cc(C)c3c2)CC1	?	-10.5	?	?	1.1%	?
Cc1ccc2cc(CN(Cc3ccccc3)Cc3nnnn3C3CCCC3)c(=O)[nH]c2c1	18.4µM*	-3.6	-63.4*	?	4.1%	12.6µM*
COCCOC(=O)C(C#N)c1nc2ccccc2nc1N1CCCC1 (stereo not given)	-3.3%	8.9	-16.4	-23.3%	3.8%	-12.2%
CN1C(=O)[C@H]2[C@@H](c3ccc(C(F)(F)F)cc3)N[C@]3(CCCN(Cc4ccc(F)cc4)C3=O)[C@H]2C1=O	9.2µM*	.	14.3	.	.	7.31µM*
CC(=O)c1cccc(NC(=O)c2cccc(S(=O)(=O)N(C)C)c2)c1	-2.1%	15.0	-2.4	12.4%	4.4%	?
CCOC(=O)C1=C(C)NC(C)=C(C(=O)OCC)C1c1cccs1	?	-2.6	1.3	-15.6%	2.3%	23.1µM*
COC(=O)[C@]12CCCCC=C1N(CCC1=CCCCC1)C(=O)[C@H](CC(=O)NCc1cccs1)C2	?	.	-11.2	.	.	16.4µM*
CCOc1ccc(NC(=O)COC(=O)Cc2ccc(S(=O)(=O)N3CCOCC3)s2)cc1	10.2%	-7.8	31.5	5.7%	2.5%	3.0%
CCCN1C(=O)c2ccccc2NC1c1ccc(OC)c(COc2ccc([N+](=O)[O-])c(C)c2)c1 (stereo not given)	?	1.6	.	.	-4.2%	17.8µM*
CCOC(=O)c1c(C)c(C(=O)NCCc2ccc(OC)cc2)c(C)n1C	12.4%	.	.	.	-2.9%	-15.7%
CCOCCCNC(=O)c1cnc2sc(N3CCCCC3)nn2c1=O	-13.4%	.	.	.	2.6%	1.4%
COc1ccc(S(=O)(=O)N(CC(=O)Nc2ccc(OC)cc2OC)c2ccc(Cl)cc2)cc1	23.1µM*	.	.	.	.	25.9µM*
CCOc1ccccc1NC(=O)CSc1nnc(-c2ccccc2Cl)n1Cc1ccco1	-23.1%	1.8	?	-12.2%	9.5%	-29.3%
CN(C)CCCN(C(=O)c1cccs1)c1nc2cc3c(cc2s1)OCO3	-17.8%	6.2	-10.0	?	6.1%	?
CC1CCCN(C(=O)C2CCN(c3ncnc4c3nc3n4CCCCC3)CC2)C1 (stereo not given)	?	-20.3	-2.5	?	1.4%	23.1µM*
CC(C)(C)c1ccc(S(=O)(=O)N2CCC(c3nc4ccc(Cl)cc4[nH]3)CC2)cc1	?	-9.3	.	20.6µM*	0.0%	?
